For 15 sequences, binding signal results are on record in publication PMC11006913.

What all share (assay): PBM; 200 nM protein, PBS
Holding throughout (settings): dsDNA, one strand shown

Experiment [1] concerns the target T1, PAX4 (Homo sapiens, UniProt O43316 9-242, R200K).
T1 sequence: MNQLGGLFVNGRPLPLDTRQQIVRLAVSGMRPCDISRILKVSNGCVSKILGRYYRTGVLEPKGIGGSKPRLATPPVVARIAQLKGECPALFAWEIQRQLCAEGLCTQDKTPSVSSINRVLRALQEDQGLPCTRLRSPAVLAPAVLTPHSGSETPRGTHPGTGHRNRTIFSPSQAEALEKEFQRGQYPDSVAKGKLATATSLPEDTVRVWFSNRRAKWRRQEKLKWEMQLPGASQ

Experiment [2] addresses T2, PAX4 (Homo sapiens, UniProt O43316 9-242).
T2 sequence: T1 sequence with K192R

Experiment [3] has as its target T3, PAX4 (Homo sapiens, UniProt O43316 9-242, R200Q).
T3 sequence: T1 sequence with K192Q

In experiment [4] the target is T4, PAX4 (Homo sapiens, UniProt O43316 9-242, F177V).
T4 sequence: T1 sequence with F169V, K192R

Experiment [5] has as its target T5, PAX4 (Homo sapiens, UniProt O43316 9-242, F177Y).
T5 sequence: T1 sequence with F169Y, K192R

The target in experiment [6] is T6, PAX4 (Homo sapiens, UniProt O43316 9-242, R227W).
T6 sequence: T1 sequence with K192R, R219W

In experiment [7] the target is PROP1 (Homo sapiens, UniProt O75360 56-141).
PROP1 (Homo sapiens, UniProt O75360 56-141), sequence (O75360 56-141): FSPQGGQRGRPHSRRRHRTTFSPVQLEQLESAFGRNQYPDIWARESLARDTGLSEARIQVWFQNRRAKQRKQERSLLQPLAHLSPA
For experiment [8], the target named is PROP1 (Homo sapiens, UniProt O75360 56-141, R99H).
PROP1 (Homo sapiens, UniProt O75360 56-141, R99H), sequence (O75360 56-141 R99H): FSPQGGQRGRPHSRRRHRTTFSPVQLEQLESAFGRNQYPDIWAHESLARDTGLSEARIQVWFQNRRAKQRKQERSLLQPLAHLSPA
For experiment [9], the target named is PROP1 (Homo sapiens, UniProt O75360 56-141, F88S).
PROP1 (Homo sapiens, UniProt O75360 56-141, F88S), sequence (O75360 56-141 F88S): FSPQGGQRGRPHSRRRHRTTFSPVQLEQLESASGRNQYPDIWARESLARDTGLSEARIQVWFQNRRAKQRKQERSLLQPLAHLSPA

Where a chain is given by its changes, count along the chain named.

For CCAAGTCC, the binding signal with PAX4 [1] is 9.27 upbm affinity estimate (log intensity, higher = more binding, comparable within an allelic series); in the experiment with PAX4 [2], 9.3 upbm affinity estimate (log intensity, higher = more binding, comparable within an allelic series); in the experiment with PAX4 [3], 9.4 upbm affinity estimate (log intensity, higher = more binding, comparable within an allelic series); with PAX4 [4] it was 9.27 upbm affinity estimate (log intensity, higher = more binding, comparable within an allelic series); with PAX4 [5] it was 9.25 upbm affinity estimate (log intensity, higher = more binding, comparable within an allelic series); in the experiment with PAX4 [6], 9.38 upbm affinity estimate (log intensity, higher = more binding, comparable within an allelic series).
For CCGGGCCC, the binding signal was 9.07 upbm affinity estimate (log intensity, higher = more binding, comparable within an allelic series) with PAX4 [1]; 9.07 upbm affinity estimate (log intensity, higher = more binding, comparable within an allelic series) with PAX4 [2]; 9.07 upbm affinity estimate (log intensity, higher = more binding, comparable within an allelic series) in the experiment with PAX4 [3]; 9.05 upbm affinity estimate (log intensity, higher = more binding, comparable within an allelic series) in the experiment with PAX4 [4]; 9 upbm affinity estimate (log intensity, higher = more binding, comparable within an allelic series) in the experiment with PAX4 [5]; 6.54 upbm affinity estimate (log intensity, higher = more binding, comparable within an allelic series) in the experiment with PROP1 [7]. Further, the binding signal with PROP1 [8] was 6.73 upbm affinity estimate (log intensity, higher = more binding, comparable within an allelic series); in the experiment with PROP1 [9], 6.36 upbm affinity estimate (log intensity, higher = more binding, comparable within an allelic series); with PAX4 [6], 9.12 upbm affinity estimate (log intensity, higher = more binding, comparable within an allelic series).
Consider CTGAGCGC, for which the binding signal is 9.25 upbm affinity estimate (log intensity, higher = more binding, comparable within an allelic series) with PAX4 [1]; 9.2 upbm affinity estimate (log intensity, higher = more binding, comparable within an allelic series) with PAX4 [2]; 9.31 upbm affinity estimate (log intensity, higher = more binding, comparable within an allelic series) with PAX4 [3]; 9.15 upbm affinity estimate (log intensity, higher = more binding, comparable within an allelic series) with PAX4 [4]; 9.2 upbm affinity estimate (log intensity, higher = more binding, comparable within an allelic series) with PAX4 [5]; 9.27 upbm affinity estimate (log intensity, higher = more binding, comparable within an allelic series) with PAX4 [6].
For the sequence CCGAAGCC, the binding signal in the experiment with PAX4 [1] is 9.25 upbm affinity estimate (log intensity, higher = more binding, comparable within an allelic series); with PAX4 [2], 9.26 upbm affinity estimate (log intensity, higher = more binding, comparable within an allelic series); with PAX4 [3], 9.27 upbm affinity estimate (log intensity, higher = more binding, comparable within an allelic series); in the experiment with PAX4 [4], 9.17 upbm affinity estimate (log intensity, higher = more binding, comparable within an allelic series); with PAX4 [5] it was 9.2 upbm affinity estimate (log intensity, higher = more binding, comparable within an allelic series); in the experiment with PAX4 [6], 9.18 upbm affinity estimate (log intensity, higher = more binding, comparable within an allelic series).
Take CTAATCAG: the binding signal is 11.2 upbm affinity estimate (log intensity, higher = more binding, comparable within an allelic series) with PAX4 [1]; 11.6 upbm affinity estimate (log intensity, higher = more binding, comparable within an allelic series) with PAX4 [2]; 11.3 upbm affinity estimate (log intensity, higher = more binding, comparable within an allelic series) in the experiment with PAX4 [3]; 10.1 upbm affinity estimate (log intensity, higher = more binding, comparable within an allelic series) in the experiment with PAX4 [4]; 10.5 upbm affinity estimate (log intensity, higher = more binding, comparable within an allelic series) in the experiment with PAX4 [5]; 10.3 upbm affinity estimate (log intensity, higher = more binding, comparable within an allelic series) with PAX4 [6].
As for ATGTATTA, the binding signal with PAX4 [1] was 11.5 upbm affinity estimate (log intensity, higher = more binding, comparable within an allelic series); with PAX4 [2] it was 11.8 upbm affinity estimate (log intensity, higher = more binding, comparable within an allelic series); in the experiment with PAX4 [3], 11.4 upbm affinity estimate (log intensity, higher = more binding, comparable within an allelic series); with PAX4 [4], 10.8 upbm affinity estimate (log intensity, higher = more binding, comparable within an allelic series); with PAX4 [5], 11 upbm affinity estimate (log intensity, higher = more binding, comparable within an allelic series); in the experiment with PAX4 [6], 11 upbm affinity estimate (log intensity, higher = more binding, comparable within an allelic series).
Turning to CGGGCCAC, the binding signal with PAX4 [1] was 9.16 upbm affinity estimate (log intensity, higher = more binding, comparable within an allelic series); with PAX4 [2], 9.26 upbm affinity estimate (log intensity, higher = more binding, comparable within an allelic series); in the experiment with PAX4 [3], 9.31 upbm affinity estimate (log intensity, higher = more binding, comparable within an allelic series); with PAX4 [4], 9.28 upbm affinity estimate (log intensity, higher = more binding, comparable within an allelic series); with PAX4 [5], 9.41 upbm affinity estimate (log intensity, higher = more binding, comparable within an allelic series); with PAX4 [6], 9.3 upbm affinity estimate (log intensity, higher = more binding, comparable within an allelic series).
Take CACCGGCC: the binding signal was 9.22 upbm affinity estimate (log intensity, higher = more binding, comparable within an allelic series) in the experiment with PAX4 [1]; 9.3 upbm affinity estimate (log intensity, higher = more binding, comparable within an allelic series) in the experiment with PAX4 [2]; 9.31 upbm affinity estimate (log intensity, higher = more binding, comparable within an allelic series) with PAX4 [3]; 9.16 upbm affinity estimate (log intensity, higher = more binding, comparable within an allelic series) with PAX4 [4]; 9.17 upbm affinity estimate (log intensity, higher = more binding, comparable within an allelic series) with PAX4 [5]; 6.75 upbm affinity estimate (log intensity, higher = more binding, comparable within an allelic series) with PROP1 [7]. Moreover, the binding signal with PROP1 [8] was 6.63 upbm affinity estimate (log intensity, higher = more binding, comparable within an allelic series); with PROP1 [9], 6.3 upbm affinity estimate (log intensity, higher = more binding, comparable within an allelic series); with PAX4 [6] it was 9.27 upbm affinity estimate (log intensity, higher = more binding, comparable within an allelic series).
For the sequence CGAATTAA, the binding signal in the experiment with PAX4 [1] was 12 upbm affinity estimate (log intensity, higher = more binding, comparable within an allelic series); in the experiment with PAX4 [2], 12.6 upbm affinity estimate (log intensity, higher = more binding, comparable within an allelic series); in the experiment with PAX4 [3], 11.9 upbm affinity estimate (log intensity, higher = more binding, comparable within an allelic series); with PAX4 [4], 10.6 upbm affinity estimate (log intensity, higher = more binding, comparable within an allelic series); with PAX4 [5] it was 11.2 upbm affinity estimate (log intensity, higher = more binding, comparable within an allelic series); in the experiment with PAX4 [6] it was 11.1 upbm affinity estimate (log intensity, higher = more binding, comparable within an allelic series).
For ACCGGGGC, the binding signal was 9.07 upbm affinity estimate (log intensity, higher = more binding, comparable within an allelic series) with PAX4 [1]; 9.11 upbm affinity estimate (log intensity, higher = more binding, comparable within an allelic series) in the experiment with PAX4 [2]; 9.2 upbm affinity estimate (log intensity, higher = more binding, comparable within an allelic series) in the experiment with PAX4 [3]; 9.11 upbm affinity estimate (log intensity, higher = more binding, comparable within an allelic series) with PAX4 [4]; 9.09 upbm affinity estimate (log intensity, higher = more binding, comparable within an allelic series) with PAX4 [5]; 9.2 upbm affinity estimate (log intensity, higher = more binding, comparable within an allelic series) with PAX4 [6].
With CGACCTGC, the binding signal with PAX4 [1] was 9.47 upbm affinity estimate (log intensity, higher = more binding, comparable within an allelic series); with PAX4 [2] it was 9.54 upbm affinity estimate (log intensity, higher = more binding, comparable within an allelic series); with PAX4 [3], 9.42 upbm affinity estimate (log intensity, higher = more binding, comparable within an allelic series); with PAX4 [4] it was 9.26 upbm affinity estimate (log intensity, higher = more binding, comparable within an allelic series); in the experiment with PAX4 [5], 9.33 upbm affinity estimate (log intensity, higher = more binding, comparable within an allelic series); in the experiment with PAX4 [6], 9.35 upbm affinity estimate (log intensity, higher = more binding, comparable within an allelic series).
On to CCGTCCGA, for which the binding signal with PAX4 [1] was 9.27 upbm affinity estimate (log intensity, higher = more binding, comparable within an allelic series); in the experiment with PAX4 [2], 9.39 upbm affinity estimate (log intensity, higher = more binding, comparable within an allelic series); in the experiment with PAX4 [3] it was 9.28 upbm affinity estimate (log intensity, higher = more binding, comparable within an allelic series); in the experiment with PAX4 [4] it was 9.26 upbm affinity estimate (log intensity, higher = more binding, comparable within an allelic series); in the experiment with PAX4 [5] it was 9.27 upbm affinity estimate (log intensity, higher = more binding, comparable within an allelic series); with PROP1 [7], 6.64 upbm affinity estimate (log intensity, higher = more binding, comparable within an allelic series). Also, the binding signal in the experiment with PROP1 [8] is 6.59 upbm affinity estimate (log intensity, higher = more binding, comparable within an allelic series); with PROP1 [9], 6.67 upbm affinity estimate (log intensity, higher = more binding, comparable within an allelic series); in the experiment with PAX4 [6] it was 9.25 upbm affinity estimate (log intensity, higher = more binding, comparable within an allelic series).
Consider GGCGCGAC, for which the binding signal was 9.13 upbm affinity estimate (log intensity, higher = more binding, comparable within an allelic series) with PAX4 [1]; 9.13 upbm affinity estimate (log intensity, higher = more binding, comparable within an allelic series) with PAX4 [2]; 9.1 upbm affinity estimate (log intensity, higher = more binding, comparable within an allelic series) with PAX4 [3]; 9.14 upbm affinity estimate (log intensity, higher = more binding, comparable within an allelic series) with PAX4 [4]; 9.06 upbm affinity estimate (log intensity, higher = more binding, comparable within an allelic series) in the experiment with PAX4 [5]; 9.21 upbm affinity estimate (log intensity, higher = more binding, comparable within an allelic series) with PAX4 [6].
Regarding CAGCCGGG, the binding signal was 9.16 upbm affinity estimate (log intensity, higher = more binding, comparable within an allelic series) with PAX4 [1]; 9.21 upbm affinity estimate (log intensity, higher = more binding, comparable within an allelic series) with PAX4 [2]; 9.22 upbm affinity estimate (log intensity, higher = more binding, comparable within an allelic series) with PAX4 [3]; 9.02 upbm affinity estimate (log intensity, higher = more binding, comparable within an allelic series) with PAX4 [4]; 9.05 upbm affinity estimate (log intensity, higher = more binding, comparable within an allelic series) with PAX4 [5]; 9.17 upbm affinity estimate (log intensity, higher = more binding, comparable within an allelic series) in the experiment with PAX4 [6].
With TAATTCGA, the binding signal in the experiment with PAX4 [1] is 11.8 upbm affinity estimate (log intensity, higher = more binding, comparable within an allelic series); with PAX4 [2], 12.4 upbm affinity estimate (log intensity, higher = more binding, comparable within an allelic series); in the experiment with PAX4 [3] it was 11.7 upbm affinity estimate (log intensity, higher = more binding, comparable within an allelic series); with PAX4 [4] it was 10.6 upbm affinity estimate (log intensity, higher = more binding, comparable within an allelic series); with PAX4 [5], 11.2 upbm affinity estimate (log intensity, higher = more binding, comparable within an allelic series); in the experiment with PAX4 [6], 11 upbm affinity estimate (log intensity, higher = more binding, comparable within an allelic series).
